Source: PubChem BioAssay (NCATS)
Records with an inconclusive call do not appear. Where a call stands in place of a potency, no number is given. Unmarked numbers belong to inactive results. Calls of active or inactive are those of the source. Calls come from the whole dose curve; as a rule, active = well fitted inhibition curve with a large enough effect; inconclusive = small, poorly fitted or top-dose-only effect; inactive = flat fitted curve, though single readings scatter.

What was measured:
KB-3-1 = assay: Cytotoxic Profiling of Annotated Libraries Using Quantitative High-Throughput Screening (AID 1296008); settings: Five cell lines viability, CellTiter-Glo ATP luminescence, 48-72 h; max response: hits give low values
Outline: (§1)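 Cells exposed to compounds for 48 or 72 hr at 37 degrees Celsius. Viability read as ATP-coupled luminescence with CellTiter-Glo after 10 min at room temperature.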

NIH3T3 [1] = assay: as above; settings: Five cell lines viability, CellTiter-Glo ATP luminescence, 48-72 h; max response: hits give low values
Outline: as §1

HACAT = assay: qHTS assay to identify novel small-molecules to repurpose for Merkel cell carcinoma treatment (AID 1296009); settings: MCC and control cell lines, CellTiter-Glo viability, 72 h; at 44.8 µM (top of the series) unless noted
Outline: (§2)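 Cells were treated for 72 hr at 37 degree celsius with compounds in 8- or 11-point dose response. Viability was read by CellTiter-Glo luminescence, normalized to no-cell (cytotoxicity) and DMSO controls.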

MCC-13 = assay: as above; settings: MCC and control cell lines, CellTiter-Glo viability, 72 h; series mostly up to 46 µM
Outline: as §2

MKL-2 = assay: as above; settings: MCC and control cell lines, CellTiter-Glo viability, 72 h; series mostly up to 46 µM
Outline: as §2

NIH3T3 [2] = assay: as above; settings: MCC and control cell lines, CellTiter-Glo viability, 72 h; at 44.8 µM (top of the series) unless noted
Outline: as §2

MCC-26 = assay: as above; settings: MCC and control cell lines, CellTiter-Glo viability, 72 h; series mostly up to 46 µM
Outline: as §2

MKL-1 = assay: as above; settings: MCC and control cell lines, CellTiter-Glo viability, 72 h; series mostly up to 46 µM
Outline: as §2

UISO = assay: as above; settings: MCC and control cell lines, CellTiter-Glo viability, 72 h; series mostly up to 46 µM
Outline: as §2
Note: nearly all actives have a fitted effect of over 60% in size.
Potency is the fitted concentration of half-maximal effect.

COc1cc(C[C@@H](CO)[C@H](CO)Cc2ccc(O)c(OC)c2)ccc1O
max response (KB-3-1): 3.84% | outcome (NIH3T3 [1]): inactive | outcome (HACAT): inactive | Potency (MCC-13): inactive | Potency (MKL-2): 16.6 µM (active) | outcome (NIH3T3 [2]): inactive

CC(C)C[C@H](NC(=O)CNC(=O)c1cc(Cl)ccc1Cl)B1OC(=O)CC(CC(=O)O)(C(=O)O)O1 (stereo partly drawn)
Potency (KB-3-1): 1.05 µM (active) | Potency (NIH3T3 [1]): 0.833 µM (active) | Potency (MCC-13): 1.18 µM (active) | Potency (MCC-26): 0.59 µM (active) | Potency (MKL-1): 0.743 µM (active) | Potency (MKL-2): 0.187 µM (active)

C=CC[C@@H]1C=C(C)C[C@H](C)C[C@H](OC)[C@H]2O[C@@](O)(C(=O)C(=O)N3CCCC[C@H]3C(=O)O[C@H](C(C)=C[C@@H]3CC[C@H](O)[C@H](OC)C3)[C@@H](C)[C@@H](O)CC1=O)[C@@H](C)C[C@@H]2OC
outcome (KB-3-1): inactive | outcome (NIH3T3 [1]): inactive | outcome (HACAT): inactive | Potency (MCC-26): inactive | outcome (NIH3T3 [2]): inactive

C#C[C@]1(O)CC[C@@H]2[C@@H]3CCc4cc(O)ccc4[C@H]3CC[C@@]21C
Potency (KB-3-1): 20.9 µM (active) | max response (NIH3T3 [1]): -5.15% | Potency (MCC-13): inactive | Potency (MCC-26): inactive | Potency (MKL-1): inactive

C[C@H](NC(=O)C(C#N)=Cc1cccc(Br)n1)c1ccccc1
Potency (KB-3-1): 4.69 µM (active) | Potency (NIH3T3 [1]): 9.35 µM (active) | Potency (MCC-13): inactive | Potency (MCC-26): inactive | Potency (MKL-1): inactive

CC(=O)N[C@H]1[C@@H]([C@H](O)[C@H](O)CO)OC(C(=O)O)=C[C@@H]1N=C(N)N
outcome (KB-3-1): inactive | max response (NIH3T3 [1]): 3.71% | Potency (MCC-13): inactive | Potency (MCC-26): inactive | Potency (MKL-1): inactive | Potency (MKL-2): inactive | Potency (UISO): inactive

C[C@@H](Oc1ccc2[nH]nc(C=Cc3cnn(CCO)c3)c2c1)c1c(Cl)cncc1Cl
Potency (KB-3-1): 0.418 µM (active) | Potency (NIH3T3 [1]): 3.72 µM (active) | Potency (MCC-13): 26.4 µM (active) | Potency (MCC-26): 16.6 µM (active) | Potency (MKL-1): 7.43 µM (active) | Potency (MKL-2): inactive | Potency (UISO): 20.9 µM (active)

CCOC(=O)C=C[C@H](C[C@@H]1CCNC1=O)NC(=O)[C@@H](CC(=O)[C@@H](NC(=O)c1cc(C)on1)C(C)C)Cc1ccc(F)cc1
max response (KB-3-1): 4.76% | max response (NIH3T3 [1]): 0.598% | Potency (MCC-13): inactive | Potency (MCC-26): inactive | Potency (MKL-1): inactive | Potency (MKL-2): inactive | Potency (UISO): inactive
